As usually defined, the AC50 is the concentration giving half of the maximal activity seen.

Hit rate of the full screen: of about 16,000 compounds, about 5,700 (36%) were called active. Inconclusive results (about 24%) are left out. The list shows a part of the results. Unmarked numbers belong to inactive results. The call rests on the fitted dose curve; in most records, active means well fitted curve in the direction sought with a large enough effect; inconclusive means small, poorly fitted or top-dose-only effect, or effect the other way; inactive means no such curve, though single readings can be large or run the other way.

The results in this text go back to PubChem BioAssay AID1851 (National Center for Advancing Translational Sciences (NCATS), 2009).
On the % scale 0 is the no-effect control and ±100 the full control effect.

Chain of Cytochrome P450 1A2 (Homo sapiens) (P05177 whole entry, looked up): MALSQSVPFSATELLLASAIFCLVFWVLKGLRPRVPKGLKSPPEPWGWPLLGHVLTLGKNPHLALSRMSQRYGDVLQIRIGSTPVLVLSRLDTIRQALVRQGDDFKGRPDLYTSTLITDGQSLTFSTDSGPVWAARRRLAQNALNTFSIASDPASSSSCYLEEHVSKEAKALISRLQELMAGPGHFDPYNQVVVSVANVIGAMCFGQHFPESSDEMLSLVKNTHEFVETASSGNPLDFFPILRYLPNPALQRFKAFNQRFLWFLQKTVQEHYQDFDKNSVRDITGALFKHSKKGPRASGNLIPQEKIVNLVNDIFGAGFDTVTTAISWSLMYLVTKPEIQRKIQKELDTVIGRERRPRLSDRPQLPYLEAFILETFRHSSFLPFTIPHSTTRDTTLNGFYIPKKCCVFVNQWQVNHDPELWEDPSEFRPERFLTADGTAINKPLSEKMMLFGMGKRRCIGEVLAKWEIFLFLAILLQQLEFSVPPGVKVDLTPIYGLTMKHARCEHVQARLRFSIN

This test addresses Cytochrome P450 1A2 (Homo sapiens) (UniProt P05177). Nature of the test: Cytochrome panel assay with activity outcomes. The settings on record: recombinant CYP, pro-luciferin dealkylation, luminescence, p450-cyp1a2; series mostly up to 57.1 µM; activity, negative = inhibition: at the top concentration.
Turning to `Cc1ccc(Sc2cc(Cl)nc(N)n2)cc1`, the “activity, negative = inhibition” value was -23.8%.

For the molecule `S=C(S)N1CCCC1`, the AC50 is 12600 nM (active).

As for `CCOC(=O)C1=C(C)NC2=C(C(=O)C(C(=O)OCC)C(c3ccc(OC)cc3)C2)C1c1ccccn1` (stereo not given), the “activity, negative = inhibition” value is -24.6%.

As to `Cc1cccc(CNc2ccnc(-c3ccoc3)n2)c1`, the AC50 was 2000 nM (active).

For `Oc1ccccc1C1Nc2cccc3cccc(c23)N1`, the AC50 is 1000 nM (active).

Turning to `CS(=O)(=O)N1CCC[C@@]2(CCN(c3ccccn3)C2)C1`, the “activity, negative = inhibition” value was -10.5%.

On to `Cc1cc(C(C)(C)C)cc(C)c1CC1=NCCN1`, for which the “activity, negative = inhibition” value is 9.92%.

`N/C(CC(=O)Nc1cc(C(F)(F)F)ccc1Cl)=N\O`: the AC50 is 1580 nM (active).

On to `COc1ncc2nc(-c3cn(C)c4ccccc34)c(=O)n(CCC#N)c2n1`, for which the AC50 was 5010 nM (active).

Turning to `O=c1c(-c2ccccc2)nc2cnc(Oc3cccc(Cl)c3)nc2n1C1CC1`, the AC50 was 1580 nM (active).

As to `CCC(c1nnnn1CCOC)N1CCN(C(=O)c2ccco2)CC1` (stereo not given), the “activity, negative = inhibition” value was 21.4%.

Turning to `N#CC(C#N)=CNCCN1CCN(C=C(C#N)C#N)CC1`, the activity, negative = inhibition was -15.4% [at 2.29 µM].

As to `Cn1c(=O)c(-c2ccc(Cl)cc2)nc2cncnc21`, the AC50 is 25.1 nM (active).

With `S=C1N(c2ccccc2)C(c2ccc(Cl)cc2)N2CCCN12` (stereo not given), the AC50 was 4470 nM (active).

`Cc1ccccc1-c1ccc2ncnc(N(C)C)c2c1`: the concentration at half-maximal activity (AC50) was 631 nM (active).

In the case of `CC(=O)c1c(C)nc(-c2ccccc2)n1O`, the AC50 is 15800 nM (active).

In the case of `CN(CC(=O)O)Cc1c(O)c(Cl)cc(Cl)c1Cl`, the activity, negative = inhibition is -0.983% [at 2.29 µM].

For `CC(=O)N1CCC[C@@]2(CCN(c3ccncc3)C2)C1`, the “activity, negative = inhibition” value is 1.12%.

For the molecule `CN(C)C(=O)c1ccc(-c2nc(NCc3cccs3)c3ccccc3n2)cc1`, the AC50 is 12600 nM (active).

Consider `COc1ccc(C(C(=O)NC2CCCCC2)N2CCC3(CC2)OCCO3)cc1` (stereo not given), for which the “activity, negative = inhibition” value was -25.1%.

As for `C=CCN1CCN(c2nc3ccccc3nc2C#N)CC1`, the AC50 is 100 nM (active).

`COc1cccc(-c2nccc(NCc3cccnc3)n2)c1`: the AC50 is 158 nM (active).

Regarding `CCOC(=O)c1ccc(NC(=O)C(=O)NCC2CCCO2)cc1` (stereo not given), the “activity, negative = inhibition” value is -12.1%.

As for `Cn1c(C[C@@H](O)c2nc3ccccc3n2C)nc2ccccc21`, the “activity, negative = inhibition” value is -2.56% [at 2.29 µM].

For `CN(C)/C=C/C(=O)c1ccc(Cl)cc1`, the AC50 is 4470 nM (active).

Consider `CN(C)c1ncc2ncc(=O)n(Cc3cccs3)c2n1`, for which the concentration at half-maximal activity (AC50) is 1580 nM (active).

Turning to `Cc1nc2c(ccc3nc(NC(=O)c4ccc5c(c4)OCCO5)sc32)s1`, the AC50 is 3160 nM (active).

In the case of `Cc1ccc(-n2ncc3c(=O)n(CC(=O)NCC4CCCO4)cnc32)cc1` (stereo not given), the “activity, negative = inhibition” value is -21.7%.

As to `CCCCOc1cc(C(=O)NCCN(CC)CC)c2ccccc2n1`, the AC50 is 5010 nM (active).

`c1csc(CNc2ncncc2-c2ccc3c(c2)OCO3)c1`: the AC50 was 200 nM (active).

On to `C[C@H](N)CCCC(C)(C)O`, for which the activity, negative = inhibition is -3.97% [at 25.6 µM].

Regarding `COc1ccc(-n2c(=O)c(-c3cn(C)c4ccccc34)nc3cnc(OC)nc32)cc1`, the “activity, negative = inhibition” value is -22%.

For the molecule `CC[C@@H](Nc1ncnc2nc[nH]c12)C(=O)O`, the activity, negative = inhibition is -2.91% [at 11.4 µM].

As for `CCOc1ccc(C(C)=O)cc1N1C(=O)C2C(C1=O)C1C=CC2C12CC2` (stereo not given), the “activity, negative = inhibition” value is -21.9%.

For the molecule `O=C1Nc2ccccc2/C1=N/c1sc2c(c1C(=O)NCCc1ccccc1)CCCC2`, the AC50 was 2510 nM (active).

As to `COC(=O)C/C=C\[C@@H](C)[C@@H](/C=N\O[C@@H](C)c1cc(-c2c(C)cc(C)cc2C)no1)NS(=O)(=O)c1ccc(C)cc1`, the activity, negative = inhibition is 4.06% [at 11.4 µM].

Regarding `CC(=O)OC[C@@H]1O[C@H](C/C=N\O[C@@H](C)CN2CCCc3nc(C)c(C)cc32)C=C[C@@H]1OC(C)=O`, the “activity, negative = inhibition” value was -4.85% [at 11.4 µM].

On to `CC(=O)NCCNc1ncncc1-c1ccccc1CN(C)C`, for which the AC50 was 25100 nM (active).

With `C[C@@](N)(C(=O)O)c1ccc(S(=O)(=O)O)cc1`, the “activity, negative = inhibition” value is -0.679%.

In the case of `COc1ncc2nc(-c3cccs3)c(=O)n(CCC#N)c2n1`, the AC50 was 6310 nM (active).

As for `CCO[P@]1(=O)OC[C@@H]2O[C@H](n3cnc4c(N)ncnc43)[C@H](O)[C@@H]2O1`, the “activity, negative = inhibition” value is -15.6% [at 2.29 µM].

`COc1ccccc1-c1ccc2ncnc(NCCNC(C)=O)c2c1`: the AC50 was 5010 nM (active).

In the case of `CC(C)CNC(=O)O`, the activity, negative = inhibition was -14.2% [at 11.4 µM].

Consider `CC(C)[C@@H](OCc1ccccc1)[C@H](C)/C=N\OC[C@@H](O)[C@@H]1O[C@@H]2OC(C)(C)O[C@@H]2[C@H]1O`, for which the activity, negative = inhibition is -0.825% [at 11.4 µM].

Consider `CCCCNN`, for which the “activity, negative = inhibition” value was -6.54% [at 2.29 µM].

On to `Cn1c(=O)c2c(ncn2CN2CCN(Cn3cnc4c3c(=O)n(C)c(=O)n4C)CC2)n(C)c1=O`, for which the activity, negative = inhibition was -18.2% [at 2.29 µM].

As for `CCCCN(C)Cc1c(C)[nH]c2ccc(Cl)cc2c1=O`, the half-maximal activity concentration (AC50) was 5010 nM (active).

In the case of `CC1=CC(=C2C(=O)c3ccccc3C2=O)C=C(C)N1Cc1ccco1`, the AC50 is 1580 nM (active).

In the case of `CC(=O)NNC(=O)CCC(=O)Nc1ccccc1`, the “activity, negative = inhibition” value was -3.3%.

For `CC(C)(C)C1CCc2c(C(=O)N/N=C/c3cccs3)csc2C1` (stereo not given), the “activity, negative = inhibition” value is -23.6%.

Regarding `Cc1cc(N2CCN(C)CC2)nc2ccc(NC(=O)CCC(=O)NCc3ccco3)cc12`, the half-maximal activity concentration (AC50) was 1260 nM (active).

For `O=[N+]([O-])c1ccccc1/C=N/n1c(COc2ccccc2)n[nH]c1=S`, the half-maximal activity concentration (AC50) is 2510 nM (active).

On to `COC(=O)c1cc(OC)c(OC)cc1NC(=S)N1CCCCC1`, for which the AC50 was 1580 nM (active).

Regarding `CCn1c(SCC(=O)N2CCOCC2)nc2oc3c(Cl)cc(Cl)cc3c(=O)c2c1=O`, the concentration at half-maximal activity (AC50) is 12600 nM (active).

Take `Cc1noc(C)c1C(=O)N1CCC2(CCN(Cc3ccncc3)CC2)CC1`: the “activity, negative = inhibition” value is 2.85%.

With `CCN1C(=O)[C@H]2[C@H]3[C@H](O)[C@H](O)C/C(=N/O[C@@H](C)c4cn([C@H]5COC[C@H]5O)nn4)[C@@H]3CC[C@@H]2C1=O`, the activity, negative = inhibition is -9.43% [at 11.4 µM].

For `Cc1sc2ncn(CC(=O)NCCCC(=O)N3CCN(c4ncccn4)CC3)c(=O)c2c1C`, the “activity, negative = inhibition” value is -23.7%.

On to `NC(=O)CN1CCN(c2nc(-c3ccc(F)cc3)cs2)CC1`, for which the AC50 is 2510 nM (active).

Turning to `O=C(O)[C@H](CCc1ccccc1)N1C(=O)c2ccccc2C1=O`, the activity, negative = inhibition was -9.63% [at 2.29 µM].

As for `NC(N)=N/N=C\c1ccc(O)c(C(=O)O)c1`, the activity, negative = inhibition is -11.9% [at 2.29 µM].

Regarding `COc1cccc(CC(C(=O)Nc2cc(C)ccc2C)c2nn[nH]n2)c1OC` (stereo not given), the half-maximal activity concentration (AC50) was 3160 nM (active).

For `N#Cc1ccc(CN2CCC3(CC2)CCN(C(=O)c2ccncc2)CC3)cc1`, the “activity, negative = inhibition” value is 12.3%.

Consider `C=CC[N+]1(CC#CCOC(c2ccccc2)c2ccccc2)CCOCC1`, for which the “activity, negative = inhibition” value was -6.25%.

In the case of `CCOc1ccc(C(=O)Cc2cc(OC)c(OC)cc2[N+](=O)[O-])cc1`, the “activity, negative = inhibition” value was -12.4%.

On to `Cc1ccc(S(=O)(=O)CC#CCOC(=O)c2ccc([N+](=O)[O-])cc2)cc1`, for which the AC50 is 6310 nM (active).
